# Reference: PubChem BioAssay AID2685 (National Center for Advancing Translational Sciences (NCATS), 2010)
# In all, about 320,000 compounds went through this assay and about 2,100 (0.66%) were called active. Not shown: some 53% with an inconclusive outcome. The sample holds actives, similar compounds and a random draw of the others, so the mix is not that of the screen. Calls follow the shape of the dose curve; as a rule, active = well fitted inhibition curve with a large enough effect in the signal ratio, with a control signal flat (not every such curve was filed as active); inconclusive = small, poorly fitted or top-dose-only effect, or effect the other way, or a change in a side signal; inactive = flat fitted curve, though single readings scatter; the % refers to the signal ratio.
# Assay: qHTS Assay for Lipid Storage Modulators in Drosophila S3 Cells;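 as to cell number change: cells counted by Cell Tracker Red CMTPX staining in the red channel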; as to lipid storage change, negative = inhibition: % is scaled to controls: 0 for no effect and ±100 for the full control effect
# Details: BODIPY lipid droplet fluorescence, 18-24 h, cells fed with added oleic acid; cell number change: measured here: cell count max response; series mostly up to 46.1 µM; lipid storage change, negative = inhibition: at the top concentration
# Summary of the method: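 Drosophila S3 cells got compounds at several concentrations plus oleic acid (400 uM solution). Laser-scanning cytometry with 488 nm excitation read lipid droplets at 500-530 nm and cells at 575-640 nm. Percent activity was relative to 20 uM Triacsin C.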
# Potency is read from the fitted curve at half-maximal effect.
SMILES,"lipid storage change, negative = inhibition",cell number change [%],outcome,Potency
O=c1c(Cc2c(F)cccc2Cl)c(O)ccn1CCc1ccccn1,,-22,,14.1 µM (active)
COc1ccc(/C=N/NC(=O)C(O)(c2ccccc2)c2ccccc2)cc1OC,,3.71,inactive,
COc1ccc([C@@H]2[C@@H]3C(=O)N(C(C)(C)C)C(=O)[C@@H]3[C@]3(CC(C)C)C(=O)N(c4ccc(C(F)(F)F)cc4)C(=O)N23)cc1,,18.1,,20.6 µM (active)
Cc1ccc(C(=O)N2CCC(Cc3ccccc3)CC2)cc1[N+](=O)[O-],14.3% (inactive),4.11,,
CCOc1ccccc1C(=O)NN1C(=O)C2CCCCC2C1=O (centres undefined),-3.41% (inactive),2.53,,
CC(=O)Nc1ccc(/C=C(\C#N)C(=O)NC2CCCCC2)cc1,,6.15,,20.6 µM (active)
O=C(NCCO)c1ccccc1O,,26.5,inactive,
O=C(Cc1cccs1)NCCn1ccc2ccccc21,,,inactive,
CCOc1ccc(NC(=O)Nc2ccc(NC(C)=O)cc2)cc1,3.13% (inactive),11,,
CC(=O)c1cccc(NC(=O)CN(C2CCCCC2)S(C)(=O)=O)c1,,,inactive,
O=C(Nc1ccccc1)c1cc(S(=O)(=O)N2CCOCC2)cs1,,,inactive,
CCCn1c(-c2ccccc2)nc2c(=O)n(C)c(=O)[nH]c21,-1.42% (inactive),-15.6,,
Cc1cc(/C(N)=N/OC(=O)Nc2ccccc2)no1,-0.219% (inactive),22.2,,
O=C(NC1CCCCC1)c1cccnc1C(=O)O,-6.71% (inactive),-11.4,,
CN1C(=O)/C(=C/c2cc(C(C)(C)C)c(O)c(C(C)(C)C)c2)NC1=S,9.04% (inactive),,,
O=C(NCC1COc2ccccc2O1)c1cccc(S(=O)(=O)N2CCCCC2)c1 (centres undefined),,-15.1,,2.06 µM (active)
CC1=C(C)CC(C(=O)Nc2ccc3c(c2)OCO3)C(C(=O)O)C1 (centres undefined),,-0.481,inactive,
CCc1nnc(NC(=O)CSc2nnc(-c3c[nH]c4ccccc34)n2C)s1,3.62% (inactive),4.19,,
Cc1c(N)cccc1N,6.46% (inactive),16.6,,
NC(=O)C1CCN(C(=O)CSc2nc3ccccc3s2)CC1,,5.89,,16.4 µM (active)
CCCCNC(=O)C1CCCN1C(=O)NC1CCCCC1 (centres undefined),-1.43% (inactive),9.73,,
CN=C(Nc1ccc(C(=O)OC)s1)c1ccccc1,12.5% (inactive),,,
Cc1ccc(NC(=O)c2cn(CCC#N)nc2-c2cccs2)c([N+](=O)[O-])c1,,-4.62,inactive,
COc1cc(OC)cc(C(=O)OCC(=O)Nc2sccc2C(N)=O)c1,-18.4% (inactive),2.18,,

SMILES,"lipid storage change, negative = inhibition",cell number change [%],outcome,Potency
CCOC(=O)c1cc(CC)sc1/N=C/c1c(O)ccc2ccccc12,,1.95,inactive,
CN(C)S(=O)(=O)c1ccc(C(=O)NCCOc2ccccc2)cc1,-16.1% (inactive),-3.57,,
Cn1nc([N+](=O)[O-])nc1Sc1ccc(Cl)cc1,-10.4% (inactive),9.49,,
Cc1cc(C(=O)Nc2ccc3c(c2)OCCO3)ccc1[N+](=O)[O-],-9.88% (inactive),0.293,,
CCNc1oc(/C=C/c2ccc(OCC)cc2)nc1C#N,-17.7% (inactive),-11.4,,
CCOC(=O)C1=C(C)NC(=O)NC1c1cccc(O)c1 (centres undefined),,0.128,,20.6 µM (active)
Cc1ccc(N=Nc2c(O)c3ccccc3[nH]c2=O)c(S(=O)(=O)N(C)C)c1,,7.5,inactive,
CCN(CCNC(=O)C1CCN(S(=O)(=O)c2c(C)noc2C)CC1)c1ccccc1,,0.289,inactive,
Cc1ccc(OCC(O)CN2CCN(CCO)CC2)c(C)c1 (centres undefined),-4.99% (inactive),3.63,,
c1ccc(C[C@H]2CNCCN2CCc2cccc3ccccc23)cc1,2.45% (inactive),-0.264,,
COc1ccc(C2(C(=O)NCc3ccccc3Cl)CCOCC2)cc1OC,0.89% (inactive),-6.59,,
O=C(CN(Cc1ccc(F)cc1)C(=O)c1csnn1)NC1CCCC1,,10.5,inactive,
COc1ccc(NC(=O)CCNC(=O)c2ccc([N+](=O)[O-])cc2)cc1S(=O)(=O)N1CCOCC1,-6.84% (inactive),-1.49,,
Cc1ccc(S(=O)(=O)NC(CC(=O)n2nc(C)cc2C)c2ccccc2)cc1 (centres undefined),,,inactive,
Cc1ccc(C(=O)NCC(=O)OCC(=O)Nc2ccc(Cl)cn2)cc1,,-28.4,,3.66 µM (active)
COc1ccc(Cl)cc1C(=O)NNC(=O)c1cccnc1,,,inactive,
CCCCc1c(O)nc2sc3cc(OC)ccc3n2c1=O,,9.25,,10.3 µM (active)
Cc1cc(Cl)ccc1NC(=S)NCCCN1CCCC1=O,18.7% (inactive),7.04,,
COc1ccc(C(=S)N2CCOCC2)cc1OC(=O)c1ccccc1Cl,-28.4% (inactive),11.8,,
Cc1cc(=O)n2nc(N3CCCC(C(=O)NCc4ccccc4Br)C3)sc2n1 (centres undefined),,-27.4,,1.46 µM (active)
COC(=O)/C=C1/SC(=Nc2ccc(Cl)c(Cl)c2)NC1=O,19.2% (inactive),7.13,,
CC(C)(C)OC(=O)NOCC(=O)N(Cc1ccccc1)CC(O)COc1ccccc1 (centres undefined),,-1.25,,7.31 µM (active)
Cc1nn(-c2ccccc2)c2[nH]c(=O)c(CNc3ccc(N4CCOCC4)cc3)cc12,21.5% (inactive),-0.634,,
CCOC(=O)/C(C#N)=C/N1CCOCC1,-5.47% (inactive),-2.81,,
